± gives the uncertainty stated by the source. In all, about 9,900 compounds were measured (“viability index relative to DMSO control”: median about 1, lowest 2% from about 0.85 on). The entries come from a sample that favours the lowest values as a whole.
System: Plasmodium falciparum NF54 stage V gametocytes
Assay: viability index relative to DMSO control (fraction); higher = less gametocyte killing
Settings: 2.5 µM, incubation time: 72 h
Description: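 Broad DOS informer set and blood-stage-active DOS compounds screened in duplicate at 2.5 µM against P. falciparum NF54 stage V gametocytes with the serum-free one-step SaLSSA (1536-well): 72 h at 37 °C under low oxygen, then saponin lysis and MitoTracker Red CMXRos staining, with high-content imaging. Viability index = viable-object count divided by the plate mean of DMSO wells (0 = killed, about 1 = inactive).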

[1] = library set: Broad Institute DOS
[2] = library set: Broad Institute Blood Stage

Row | SMILES | viability index [1] | viability index [2]
1 | CN(C[C@H]1[C@@H](c2ccc(C3=CCCC3)cc2)[C@@H](CO)N1CCC(F)(F)F)S(C)(=O)=O | 1.02 ± 0.046 | 
2 | COc1cccc(CN2C[C@@]3(C2)CN([C@@H](CO)c2[nH]c4cc(OC)ccc4c32)C(=O)C2CC2)c1 | 0.956 ± 0.11 | 
3 | C/C=C/c1ccc2c(c1)O[C@H](CN(C)C(=O)Nc1ccc(OC)cc1)[C@H](C)CN([C@H](C)CO)S2(=O)=O | 1.056 ± 0.0059 | 
4 | COc1ccc(S(=O)(=O)Nc2ccc3c(c2)CC(=O)N([C@H](C)CO)C[C@@H](C)[C@@H](CN(C)Cc2ccc(C(=O)Nc4ccccc4N)cc2)O3)cc1 | 0.956 ± 0.014 | 
5 | Cc1ccc(S(=O)(=O)Nc2cccc3c2O[C@H](CN(C)C(=O)Nc2ccc(C(F)(F)F)cc2)[C@@H](C)CN([C@H](C)CO)C3=O)cc1 | 1.02 ± 0.029 | 
6 | CCCC(=O)Nc1ccc2c(c1)C(=O)N(C)C[C@@H](OC)[C@@H](C)CN(Cc1ccc(F)cc1)[C@@H](C)CO2 | 0.941 ± 0.11 | 
7 | O=C(Cc1ccncc1)NCC[C@H]1CC[C@H](NS(=O)(=O)c2ccccc2Cl)[C@H](CO)O1 | 1.09 ± 0.031 | 
8 | O=C(C[C@H]1CC[C@H]2[C@@H](COC[C@@H](O)CN2Cc2nccs2)O1)NCc1ccccc1Cl | 1.1 ± 0.03 | 
9 | OC[C@H]1Nc2ccc(C#Cc3ccc(F)cc3)cc2[C@@H]2[C@H]1CCN2Cc1ccc2c(c1)OCO2 | 1.06 ± 0.019 | 
10 | C[C@H]1CN([C@@H](C)CO)C(=O)c2cc(C#Cc3ccccc3)cnc2O[C@@H]1CN(C)C(=O)c1ccccc1 | 0.919 ± 0.071 | 
11 | Cc1noc(C)c1NC(=O)N(C)C[C@@H]1Oc2cc(C#CCN(C)C)ccc2S(=O)(=O)N([C@@H](C)CO)C[C@H]1C | 0.947 ± 0.18 | 
12 | C/C=C/c1ccc([C@H]2[C@@H](CO)N(CC3CCCCC3)[C@@H]2CNC(C)C)cc1 |  | 0.565 ± 0.068
13 | N#C[C@H]1[C@@H](c2ccccc2C2=CCCC2)[C@H](CO)N1C(=O)Cc1ccncc1 | 1.07 ± 0.13 | 
14 | C[C@H]1CN([C@@H](C)CO)C(=O)c2cc(C#Cc3cccc(F)c3)cnc2O[C@@H]1CN(C)C(=O)C1CCCCC1 |  | 0.769 ± 0.073
15 | COc1ccc2c3c([C@@H](CO)N(CC4CCOCC4)C[C@]33CN(Cc4nccs4)C3)n(C)c2c1 | 1.1 ± 0.08 | 
16 | Cc1ccc(S(=O)(=O)Nc2cccc3c2O[C@H](CN(C)C(=O)Nc2ccc(C(F)(F)F)cc2)[C@H](C)CN([C@H](C)CO)C3=O)cc1 | 1.07 ± 0.04 | 
17 | C[C@@H]1CN([C@H](C)CO)C(=O)c2cc(NC(=O)C3CCCCC3)ccc2O[C@@H](C)CCCCO[C@H]1CN(C)C(=O)CCC(F)(F)F | 1.05 ± 0.096 | 
18 | C[C@@H]1CN([C@H](C)CO)C(=O)c2ccccc2-c2ccccc2CO[C@@H]1CN(C)C(=O)c1cc(Cl)cc(Cl)c1 | 0.8517 ± 0.003 | 
19 | O=C(Nc1ccccc1)N1CC(=O)N2[C@H](CO)[C@H](c3ccc(C#CC4CCCCC4)cc3)[C@@H]2C1 | 0.96 ± 0.031 | 
20 | CCCC#Cc1cnc2c(c1)C(=O)N([C@H](C)CO)C[C@H](C)[C@H](CN(C)C(=O)Nc1cc(F)ccc1F)O2 | 1.02 ± 0.081 | 
21 | C[C@@H]1CN([C@@H](C)CO)C(=O)c2ccccc2-c2ccccc2CO[C@@H]1CN(C)Cc1cccnc1 | 1.049 ± 0.005 | 

Source: the supplement of paper PMC4723716
